Rows were chosen to be rich in hits. Some 9.5% of all compounds tested hit in one or more screens of this group.
Pf growth 48h: inhibits P. falciparum growth in the first generation, 48 h; P. falciparum luciferase growth in erythrocytes, 48 h; Potency, µM (top dose mostly 28.7 µM), without a hit: at the highest dose activity change, negative = inhibition, most hits filed as inhibitors; actives 5.9% (n = 310,000); active = well fitted inhibition curve with a large enough effect; inconclusive = small, poorly fitted or top-dose-only effect, or another doubt; inactive = no such curve, though single readings can be large or run the other way; note: % is set by controls: 0 for no effect and ±100 for the full control effect
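Firefly luciferase activity from engineered P. falciparum reports growth; inhibitors lower the luminescent signal. Cultures contained 2% hematocrit erythrocytes at 0.1% final parasitemia.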
RE007 growth inh: less growth of the S. pombe RE007 Vpr strain; AID 651644; Potency, µM (doses to about 92.2 µM), for inactives: at the top dose activity change, negative = less growth, hits mostly inhibitors; actives 0.21% (n = 360,000); S. pombe RE007 Vpr strain, BacTiter-Glo ATP luminescence, 24 h; active = well fitted falling curve with a large enough effect; inconclusive = small, poorly fitted or top-dose-only effect; inactive = no such curve, though single readings can be large or run the other way; note: % is set by controls: 0 for no effect and ±100 for the full control effect; nearly all actives have a fitted effect of over 50% in size
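Fission yeast strain RE007, carrying one chromosomally integrated HIV-1 vpr copy, was seeded at OD 0.01 in PMG+AL medium with 23 nL pinned compound. After 24 h at 30 °C and 99% humidity, viability was read by BacTiter-Glo luminescence.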
NS1 inh: inhibitors of influenza NS1 protein function | Potency, µM (series often up to 46.1 µM), for the others: at the highest dose activity, positive = more growth | actives 0.4% (n = 270,000) | AID 2326; note: actives are rising curves; nearly all actives have a fitted effect of over 50% in size
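Growth recovery, yeast-based: influenza A NS1 expressed in S. cerevisiae causes slow growth, and suppressors are detected by OD600. The parent strain without NS1 is used as positive control.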
SARS PLpro yeast: inhibitors of SARS-CoV papain-like protease in yeast. Potency, µM (series often up to 32.9 µM), for the others: at the highest dose activity, positive = growth rescue, most hits filed as activators. S. cerevisiae expressing SARS-CoV PLpro, growth rescue. actives 0.19% (n = 330,000). AID 485353; note: 0% is about no effect; nearly all actives have a fitted effect of over 55% in size
Pf growth 96h: P. falciparum growth inhibition at 96 hours; actives 6.9% (n = 320,000); P. falciparum luciferase reporter growth, 96 h; Potency, µM (top dose mostly 28.7 µM), for the others: top-dose activity change, negative = inhibition, usual class: inhibitors; AID 504834; active = well fitted inhibition curve with a large enough effect; inconclusive = small, poorly fitted or top-dose-only effect, or another doubt; inactive = no such curve, though single readings can be large or run the other way; note: % is set by controls: 0 for no effect and ±100 for the full control effect
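Compounds incubated with erythrocytes infected by luciferase-expressing P. falciparum (2% hematocrit, 0.05% parasitemia final) for 96 hours, 37 C in 5% CO2. Growth inhibition scored as decreased luciferase luminescence.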
* = called active by the depositor; ? = inconclusive; · = not tested or not shown; ! = repeats disagree; [ ] = dose if it differs, or a comment. Unless noted, calls come from the whole dose curve. Potency is the fitted concentration of half-maximal effect.

SMILES	Pf growth 48h	RE007 growth inh	NS1 inh	SARS PLpro yeast	Pf growth 96h
Cc1cc(C(=O)COC(=O)CC2Sc3ccccc3NC2=O)c(C)n1-c1cccc(C(F)(F)F)c1 (configuration not stated)	?	-3%	-7%	0%	-4%
CCOC(=O)C1=NNC(C(=O)c2ccc(C)cc2)C1c1ccc(OC)cc1 (configuration not stated)	12µM*	1%	-3%	7%	·
O=C1NCCNC1(c1c[nH]c2ccccc12)C(F)(F)F (configuration not stated)	·	0%	0%	0%	1µM*
O=C(OCN1C(=O)c2ccccc2C1=O)C1CCCCC1	43%	-9%	-10%	-2%	10%
CCOC(=O)N1CCC(N2Cc3cccc(C(=O)Nc4cc(F)ccc4F)c3C2=O)CC1	·	4%	-17%	-4%	-3%
O=C(Nc1ccc(Cl)cc1)NC1CCCCC1Cc1ccco1 (configuration not stated)	?	6%	-128%	-28%	?
Cc1ccc(NC(=O)c2cccc3c2C(=O)N(C2CCCCC2)C3)cc1	5%	3%	-3%	?	12µM*
CN1CCN(S(=O)(=O)c2ccc(NC(=O)c3ccc(F)cc3Cl)cc2)CC1	37%	9%	-2%	-2%	?
Cc1ccccc1NC(=O)C[n+]1cc(-c2ccccc2)n2c1CCC2	?	3%	3%	0%	5.9µM*
Cc1c(Cl)cccc1N=Cc1ccc([N+](=O)[O-])s1	?	16µM*	-140%	-30%	?
Cc1ccc(-c2c[n+](CC(=O)Nc3ccc(C)cc3C)c3n2CCC3)cc1	?	-8%	-2%	0%	?
Cn1c(NC(=O)/C=C/c2ccc(Cl)c(Cl)c2)cc(=O)n(C)c1=O	-13%	3%	7%	-2%	-20%
O=C(C[n+]1cc(-c2ccc(F)cc2)n2c1CCC2)Nc1nc(-c2ccccc2)cs1	?	17%	0%	3%	?
Cc1noc(C)c1-c1ccc2ncnc(NCc3cccc(-c4ccccc4)c3)c2c1	?	·	·	-7%	3.7µM*
COc1ccc2[nH]c3c(c2c1)CCN=C3C	9.3µM*	14%[18.4 µM]	·	·	?
CCN(CC)CCNC(=O)c1c(O)c2cccc3c2n(c1=O)CCC3	1.9µM*	-9%	-13%	2%	·
CCOCCCNC(=O)c1cn(CC)c2ccc(S(=O)(=O)N(C)C3CCCCC3)cc2c1=O	9.3µM*	6%	-17%	-3%	?
C#CCCC(=O)c1ccccc1/C=[N+](\[O-])c1ccccc1	1.2µM*	2%	·	5%	?
COc1ccc(CNC(=O)COC(=O)CC2CC3CCC2C3)cc1OC (configuration not stated)	1%	-7%	-3%	-7%	-8%
CCCc1nn(C)c2c(=O)[nH]c(-c3cc(S(=O)(=O)N4CCN(C)CC4)ccc3OCC)nc12	?	-2%[18.4 µM]	3%	-3%	?
COC(=O)C1=C(CCc2ccccc2)NC(=O)NC1c1ccc(Br)cc1 (configuration not stated)	14%	-4%	17%	0%	13µM*
COC(=O)c1cn(C(=O)c2ccccc2)c2ccccc12	31%	-11%	-3%	-1%	38%
CCCC(=O)Nc1nc(-c2ccc(OC)cc2)cs1	89%	1%	0%	-9%	·
CC(=O)c1c(O)c2ccccc2n(Cc2ccccc2)c1=O	?	-7%	-7%	-2%	13µM*
COc1ccccc1C(=O)Nc1nc(-c2ccc(S(=O)(=O)N3CCOCC3)cc2)cs1	·	-12%	?	-2%	?
SMILES	Pf growth 48h	RE007 growth inh	NS1 inh	SARS PLpro yeast	Pf growth 96h
Cc1cc(OC(=O)c2cccs2)c2c3c(c(=O)oc2c1)CCCC3	5.9µM*	-15%	-23%	-20%	54%
Cc1cc(O)c(C2(C(F)(F)F)NCCNC2=O)cc1C (configuration not stated)	31%	-6%	5%	2%	?
O=C1NC(c2ccccc2)=C(c2ccc3ccccc3n2)C(c2ccccc2)N1 (configuration not stated)	12µM*	16%	-17%	-23%	5.2µM*
CCCNC(=O)C1(C)CCCN(Cc2ccc(C(F)(F)F)cc2)C1 (configuration not stated)	·	-14%[18.4 µM]	·	·	·
O=C1CN(C(=O)c2ccccc2)C(c2ccccc2)c2cc(F)ccc2N1 (configuration not stated)	-13%	-9%	-2%	-3%	?
COC(=O)C1=C(C)NC(C)=C(C(=O)OC)C1c1ccccn1	-7%	-2%	1%	4%	·
COc1ccccc1CNC(=O)CCC(=O)n1ncc2cc(C)ccc21	8%	-3%	-8%	3%	2.6µM*
O=C(COc1cccc(Cl)c1)Nc1nc(-c2ccc(S(=O)(=O)N3CCOCC3)cc2)cs1	8.3µM*	3%	?	11%	9.3µM*
CCOc1cccc(C(=O)Nc2nc(-c3ccc(S(=O)(=O)N4CCOCC4)cc3)cs2)c1	5.2µM*	15%	11%	2%	·
O=C(Nc1ccc(Cl)cc1)NC1CCCC1Cc1ccco1 (configuration not stated)	10µM*	7%	-84%	-28%	?
CC1CN(C(=O)CCc2cc(C(C)(C)C)c(O)c(C(C)(C)C)c2)CC(C)O1 (configuration not stated)	?	7%	3%	5%	7.4µM*
COc1ccc2[nH]c3c(c2c1)CCC/C3=N\N	40%	11%	7%	0%	77%
COC(=O)C1=C(C)NC(C)=C(C(=O)OC)C1c1ccccc1[N+](=O)[O-]	?	3%[18.4 µM]	-27%	2µM*	?
Cc1cc(C)cc(CC2CC(=O)N(c3ccc([N+](=O)[O-])cc3)C2=O)c1 (configuration not stated)	145%	18%	-21%	-5%	?
COc1ccccc1OC(C)C(=O)Nc1nc(-c2ccc(S(=O)(=O)N3CCOCC3)cc2)cs1 (configuration not stated)	?	1%	-4%	-8%	12µM*
CCc1cc2c(=O)n3c(nc2s1)-c1[nH]c2ccc(OC)cc2c1CC3	62%	-11%	1%	13%	2.9µM*
